CYP2C19 act = increases human CYP2C19 enzyme activity. AID 1025. 96,000 tested, under 10 active. recombinant CYP2C19, luciferin-H EGE luminescence; stronger effect = higher value; 0 = fully inhibited enzyme, 1 = untreated enzyme. activation factor at 5 µM;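 active means activation factor of at least 2 at 5 µM in the primary screen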
CYP2C9 activ = CYP2C9 (human) activation; activation factor at 5 µM; P11712; recombinant CYP2C9, luciferin-H conversion, luminescence; stronger effect = higher value; factor 1 = untreated enzyme, 0 = blocked; actives 1.4% (n = 96,000); AID 1024;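 active means activation factor of 2 or more for CYP2C9 at a 5 µM dose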
CYP2C19 inhib = blocks human cytochrome P450 2C19; P33261; CYP2C19 Supersomes, luciferin-H EGE luminescence, 30 min; inhibition, % at 5 µM; actives 21% (n = 96,000);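 active means CYP2C19 inhibition above a set limit at 5 µM in the primary screen, cut at about 50% in these data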
sEH inh = inhibitors of human soluble epoxide hydrolase; recombinant human sEH enzymatic activity assay; inhibition, % at 2 µM; actives 0.34% (n = 91,000); AID 707; in the data active means inhibition above about 80%
Target sequence (P34913 whole entry, looked up): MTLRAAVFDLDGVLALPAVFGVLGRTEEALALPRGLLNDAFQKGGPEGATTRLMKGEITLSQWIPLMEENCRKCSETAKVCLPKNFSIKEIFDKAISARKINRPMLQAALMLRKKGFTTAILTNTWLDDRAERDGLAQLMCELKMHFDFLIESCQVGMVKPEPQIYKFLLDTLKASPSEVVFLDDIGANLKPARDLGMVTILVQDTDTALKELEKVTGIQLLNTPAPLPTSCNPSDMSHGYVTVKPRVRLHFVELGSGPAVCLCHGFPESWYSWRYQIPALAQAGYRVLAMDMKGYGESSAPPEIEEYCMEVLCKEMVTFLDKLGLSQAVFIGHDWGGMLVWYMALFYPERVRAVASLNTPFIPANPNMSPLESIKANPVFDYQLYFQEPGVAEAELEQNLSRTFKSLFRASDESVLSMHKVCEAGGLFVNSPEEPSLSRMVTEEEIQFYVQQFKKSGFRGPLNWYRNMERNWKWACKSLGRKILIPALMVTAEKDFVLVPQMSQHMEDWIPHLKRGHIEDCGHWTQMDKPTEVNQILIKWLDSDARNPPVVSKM
CYP2C9 inhib = human CYP2C9 inhibition; CYP2C9 Supersomes, luciferin-H conversion, luminescence; P11712; AID 777; actives 20% (n = 96,000); inhibition, % at 5 µM;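 active means blocking of liver enzyme CYP2C9 beyond about 50% at 5 µM, limit read from the data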
sEH activator = activators of human soluble epoxide hydrolase | actives 0.04% (n = 91,000) | purified human sEH enzymatic activity, activator screen | activation, % at 2 µM | P34913 | AID 717; in the data active means activation above about 37%
A number is an active result; – = inactive; · = no result shown. This is a sample that favours compounds with a hit; in the whole collection about 27% have one here.

SMILES | CYP2C19 act | CYP2C9 activ | CYP2C19 inhib | sEH inh | CYP2C9 inhib | sEH activator
CC(=O)c1cccc(NC(=O)CCS(=O)(=O)c2cccc3nsnc23)c1 | – | – | – | – | – | –
Cc1cc(=O)c2n(Cc3ccc(Cl)cc3)nc[n+]2[nH]1 | – | – | – | · | – | ·
Cc1cccc(NC(=S)NNC(=S)NCc2ccccc2)c1 | – | – | – | – | 59.9 | –
C=CCNc1nc(NC(C)(C)CO)nc(OC)n1 | · | · | · | – | · | –
N=C1C(c2ccc(Br)cc2)=C(O)C2CCc3ccccc3N12 (stereo not drawn) | – | – | 50 | – | – | –
O=S(=O)(c1cccc(Cl)c1Cl)N1CCCCC1 | – | 2.7 | 83.2 | – | – | –
COCCn1c(SCc2ccc(C(=O)OC)o2)nnc1-c1c[nH]c2ccccc12 | – | – | 74 | · | 68 | ·
CCC1(CC)Nc2ccccc2C(=O)N1c1ccc(NC(C)=O)cc1 | – | – | 74 | · | – | ·
COc1ccc(CCNC(=O)c2n[nH]c(=O)c3ccccc23)cc1 | – | – | – | – | – | –
Cc1cc(N2C(=O)CC(N3CCN(c4ccc(C(=O)c5cccs5)cc4)CC3)C2=O)no1 (stereo not drawn) | – | – | – | – | 59 | –
c1cnc(SCCOc2cccc3ccccc23)nc1 | – | – | 57 | – | – | –
CCOc1ccccc1C(=O)Nc1cccc(-c2nnc(-c3ccccc3)o2)c1 | – | – | – | – | – | –
Cc1occc1C(=O)NCc1ccc2c(c1)OCO2 | – | – | 87.5 | – | – | –
O=C(CCN1C(=O)c2ccccc2C1=O)N1CCC(c2ccccc2)C1 (stereo not drawn) | – | – | 72 | – | – | –
Cc1cccc(-n2nc([N+](=O)[O-])c(=NCc3cccnc3)n2O)c1 | – | – | 60.0 | – | – | –
Cc1nc2c3ccccc3nc(SCC(=O)N3CC(C)CC(C)C3)n2n1 (stereo not drawn) | – | – | 54 | – | – | –
COc1cccc(NC(=O)COc2ccc(C)cc2)c1 | · | · | · | – | · | –
C=CCNc1ncnc2c1[nH]c1ccc(C)cc12 | – | – | – | – | 56 | –
Cn1nc(C(=O)NCc2ccccc2)c2ccccc2c1=O | – | – | 58.5 | – | – | –
COc1ccc(N2C(=O)C(Cl)=C(N(CCO)Cc3ccccc3)C2=O)cc1 | – | – | 97 | – | 98 | –
CCN1CCN(CC(=O)Nc2cccc(C)c2C)C(=O)C1=O | – | – | – | – | – | –
Cc1ccc(NC(=O)NCCc2ccc(S(N)(=O)=O)cc2)cc1 | – | – | – | · | – | ·
CCOC(=O)C1CCN(C(=O)c2ccccc2Oc2ccccc2)CC1 | – | – | 85 | – | 92 | –
CC(C)NC(=O)C(Sc1ccccc1)c1ccccc1 (stereo not drawn) | – | – | 96 | – | 62 | –
COc1ccccc1-c1nc(-c2cccc(C)c2)no1 | – | – | – | – | – | –
SMILES | CYP2C19 act | CYP2C9 activ | CYP2C19 inhib | sEH inh | CYP2C9 inhib | sEH activator
Cc1cc(Cl)c(S(=O)(=O)NCc2cccnc2)cc1OCC(=O)NC1CCCCC1 | – | – | – | – | 58 | –
O=C(COC(=O)Cc1ccc2c(c1)OCCO2)Nc1ccc(S(=O)(=O)N2CCCC2)cc1 | – | – | – | – | – | –
Oc1ccc(C(c2nnnn2C2CCCC2)N2CCc3ccccc3C2)cc1 (stereo not drawn) | – | – | 94 | – | 81 | –
COc1ccc(CC(=O)Nc2nc3ccccc3s2)cc1S(=O)(=O)N1CCOCC1 | – | – | 76.3 | – | 64.1 | –
O=C1CC(N2CCC(c3nc4ccccc4o3)CC2)C(=O)N1c1cc(Cl)cc(Cl)c1 (stereo not drawn) | – | – | – | – | 78 | –
Cc1nc(S(=O)(=O)N2CCOCC2)c(C#N)c(C)c1Cl | – | – | – | – | – | –
O=C(OCc1c(F)cccc1Cl)c1cnccn1 | – | – | – | – | – | –
CC(C)N1C(=O)C2C(C(=O)NCc3ccccc3)C3C=CC2(O3)C1C(=O)NC(C)(C)C (stereo not drawn) | – | – | – | – | – | –
Cc1ccc(-c2nnc(SCC(=O)Nc3nccs3)n2N)cc1 | · | · | · | – | · | –
O=C(CN1C(=O)c2ccccc2S1(=O)=O)NCCSc1ccccc1 | – | – | 79 | – | 64 | –
CN1C(=O)c2cccc(NC(=O)C3CCCCC3)c2C1=O | – | – | 74 | – | – | –
C=CCn1c2ccccc2c2nnc(SCC(=O)Nc3c(C)n(C)n(-c4ccccc4)c3=O)nc21 | – | – | – | – | – | –
COCC(=O)Nc1c(C(=O)Nc2cccc(OC)c2)oc2ccccc12 | – | – | – | – | 63.5 | –
Clc1ccc(NCc2nnc3n2CCCCC3)cc1 | – | – | 55 | – | – | –
C=CCn1c(SCC(=O)c2ccc(NS(=O)(=O)c3ccccc3)cc2)nnc1-c1cccs1 | – | – | 58 | · | 97 | ·
Cc1cc(C)n2c(SCc3ccc(Cl)cc3Cl)nnc2n1 | – | – | 70 | – | – | –
COc1cc2c(cc1NC(=O)Nc1ccc(C)cc1)oc1ccccc12 | – | – | – | – | – | –
Cc1nnc2sc(-c3cccc(NC(=O)c4cccnc4)c3)nn12 | – | – | – | – | – | –
CCn1c2ccccc2c2cc(/C=N/NC(=O)c3cccc(C)c3)ccc21 | – | – | – | – | – | –
CCN(C(=O)CSc1nnc(-c2ccccc2Cl)n1C1CCCC1)C1CCS(=O)(=O)C1 (stereo not drawn) | – | – | – | – | 79 | –
Cc1ccc(CSc2nnnn2C)cc1 | – | – | 74.4 | – | – | –
COc1ccc(Nc2cc(C(=O)NCCCN3CCOCC3)c3ccccc3n2)c(OC)c1 | – | – | – | – | – | –
COC(=O)c1cc(NC2c3ncccc3C(=O)N2Cc2ccccc2)cc(C(=O)OC)c1 (stereo not drawn) | – | – | 96 | – | 67 | –
COc1ccc(NC(=O)CSc2nc3ccccc3c(=O)n2CCC(=O)N2CCCCC2)cc1 | · | · | · | – | · | –
Cc1ccc(C(=O)Nc2cccc(C(=O)O)c2)cc1S(=O)(=O)N1CCOCC1 | – | – | – | – | – | –
SMILES | CYP2C19 act | CYP2C9 activ | CYP2C19 inhib | sEH inh | CYP2C9 inhib | sEH activator
CCOc1ccccc1OCCCOc1ccc(C)cc1Cl | – | – | – | – | – | –
CC(=O)c1cccc(NC(=O)c2nccnc2C(=O)O)c1 | – | – | – | – | – | –
Cc1ccc(CC(NC(=O)c2ccccc2)C(=O)NCC(=O)O)cc1 (stereo not drawn) | – | – | – | – | – | –
CN1CCN(C2CCCCCC2)CC1 | · | · | · | – | · | –
CCN1CCCC1CNC(=O)c1ccc(CS(=O)(=O)c2ccccc2C)o1 (stereo not drawn) | – | – | – | · | – | ·
O=S(=O)(Nc1nc(CN2CCOCC2)nc2sc3c(c12)CCCC3)c1cc(F)ccc1F | – | – | – | – | 63 | –
C=CCN(CC=C)S(=O)(=O)c1ccc(NC(=S)NC(=O)c2ccc(-c3ccccc3)cc2)cc1 | – | – | – | – | 61.6 | –
CC(=O)Nc1ccc(NC(=O)CN(C)CCC#N)cc1 | – | – | – | · | – | ·
Cc1ccc(C)c(Cc2c(C)nc3c(C(=O)NCc4ccc5c(c4)OCO5)cnn3c2C)c1 | – | – | – | – | 86.6 | –
C#CCOc1ccc2c(C)cc(=O)oc2c1 | – | – | 64 | – | – | –
CCC(=O)Nc1ccc(C(=O)n2nc(C)cc2C)cc1 | – | – | – | – | – | –

Source: PubChem (several laboratories)
